Measured values as given in PubChem BioAssay AID624305 (National Center for Advancing Translational Sciences (NCATS), 2012).
Inconclusive results are not listed. Unmarked numbers belong to inactive results. Activity calls are given as the source filed them. Calls follow the shape of the dose curve; as a rule, active = well fitted activation curve with a large enough effect; inconclusive = small, poorly fitted or top-dose-only effect; inactive = no such curve, though single readings can be large or run the other way.

Assay: qHTS assay for re-activators of p53 using a Luc reporter: Hit Validation; also: nearly all actives have a fitted effect of over 75% in size; as to activation: 0% is about no effect
Details: p53-responsive luciferase reporter cells, luminescence, H1299 line expressing heat-sensitive Ala138Val p53; series mostly up to 46.1 µM
Method in brief: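 Hit confirmation with a 1:5 dilution series, at 37 deg C for 24 hrs, in H1299 cells co-expressing temperature-sensitive p53-A138V and p53-responsive luciferase. Nocodazole served as control; luminescence read after 10 min with detection reagent.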
Potency is read from the fitted curve at half-maximal effect.

Structure (SMILES)	Potency	activation
CC(C)/C=C1\CC/C(=C\c2ccc(N(C)C)cc2)C1=O	2.91 µM (active)	–
CCOC(=O)N(Cc1ccccc1)C(C(=O)O)C(C(=O)O)N(Cc1ccccc1)C(=O)OCC (stereo not drawn)	inactive	–
CCOc1ccc(NC(=O)/C=C/c2ccccc2)c([N+](=O)[O-])c1	5.17 µM (active)	–
COc1cccc(/C=N/NC(=O)c2nc(-c3ccccc3)cc(-c3ccccc3)n2)c1O	–	-23.6% [at 9.22 µM]
Cc1ccc(/C=C(\C#N)C(=O)NCC2CCCO2)o1 (stereo not drawn)	inactive	–
CC(=O)N1CCC(C(=O)Nc2ccc(S(=O)(=O)NCCc3ccccc3)cc2)CC1	inactive	–
O=C(CC1CCCCC1)NCc1ccc(Cl)cc1	11.6 µM (active)	–
Cc1cccc2nc(CSC(=N)N)c(Br)n12	–	3.7% [at 9.22 µM]
Cc1cc(F)ccc1NC(=O)Nc1ccc2c(c1)OCO2	inactive	–
C/C(=N\NC(=O)c1cccc(Br)c1)c1ccccn1	9.2 µM (active)	–
O=C(/C(=N/N=C/c1ccc(O)c(O)c1)c1ccccc1)c1ccccc1	inactive	–
CCc1ccc(N=c2c([N+](=O)[O-])nn(-c3ccccc3)n2O)cc1	9.2 µM (active)	–
C/C(=N\NC(=O)c1ccc(F)cc1)c1ccccn1	2.06 µM (active)	–
Cc1cc([N+](=O)[O-])ccc1NC(=O)/C=C/c1cccs1	inactive	–
O=C(NC12CC3CC(CC(C3)C1)C2)c1ccc(-c2cccc(Cl)c2)o1	23.1 µM (active)	–
Cc1cccc(N/C=C/C(=O)c2cccs2)c1C	0.0651 µM (active)	–
CCOc1ccc(-c2cnc3ccccc3n2)cc1	inactive	–
Cc1ccc(C(=O)c2cc([N+](=O)[O-])ccc2N2CCCCC2)cc1C	inactive	–
Cc1ccc(C)c(OCC(O)CN2C(C)CCCC2C)c1 (stereo not drawn)	inactive	–

Structure (SMILES)	Potency	activation
O=C(CSc1nc2ccccc2c(=O)[nH]1)c1ccc(O)c(O)c1	inactive	–
Cc1ccsc1/C=N/Nc1nc2ccccc2[nH]1	1.3 µM (active)	–
CCCCn1c(SCC(=O)N2CCCC2=O)nc2cc(S(N)(=O)=O)ccc21	inactive	–
CCCOc1ccc(-c2cc3onc(-c4ccccc4)c3c(=O)n2C)cc1	5.8 µM (active)	–
COCC(=O)Nc1nnc(COc2ccccc2)s1	inactive	–
CC(C)C(=O)OCC(=O)Nc1ccc(N=Nc2ccccc2)cc1	5.8 µM (active)	–
O=C(N/N=C/c1sc(=O)[nH]c1-[n+]1ccc2ccccc2c1)c1ccccc1[O-]	inactive	–
CC(C)N1CCc2c(sc(NC(=S)NC(=O)c3ccccc3)c2C#N)C1	–	7.78% [at 9.22 µM]
O=C(Oc1c(Cl)cc(Cl)c2cccnc12)c1cccc([N+](=O)[O-])c1	inactive	–
Oc1ccccc1-c1cc(-c2ccccc2)n[nH]1	3.66 µM (active)	–
CC(C)(C)c1nnc(SCC(=O)c2ccccc2)n(N)c1=O	inactive	–
O=C(CSc1nnc(-c2ccc(O)cc2)o1)Nc1ccc2c(c1)OCCO2	8.2 µM (active)	–
Cc1cccc(/C(N)=N/OC(=O)c2ccc3c(c2)OCO3)c1	9.2 µM (active)	–
CCN1C(=S)SC(=O)C1=C1C=C(C)N(CCO)C(C)=C1	1.3 µM (active)	–
Cc1cc2nc(-c3ccc(SCC(=O)Nc4ccc(S(=O)(=O)NC5CC5)cc4)nc3)[nH]c2cc1C	2.31 µM (active)	–
Cn1c(-c2ncc(F)cc2F)cc2onc(-c3c(F)cccc3Cl)c2c1=O	2.59 µM (active)	–
COc1cccc(/C=C2\Oc3ccc(O)cc3C2=O)c1O	inactive	–
O=C(Nc1cccnc1)c1ccc([N+](=O)[O-])s1	inactive	–
Cc1cccc(-c2noc(CCC(=O)N3CCN(c4cc(C)ccc4C)CC3)n2)c1	23.1 µM (active)	–
